GLP-1R agonist: qHTS of GLP-1 Receptor Agonists; 0.007% of 380,000 active; Potency, µM (titrated, usually from 45.6 µM), inactives show top-dose activation, most hits filed as activators; Glucagon-like peptide 1 receptor (Homo sapiens), P43220; HEK293 GLP-1R CRE-luciferase, luminescence, 4-6 h; cells express a hypersensitive GLP-1R form; further: % of control where 0% means no effect
Target sequence (P43220 whole entry, looked up): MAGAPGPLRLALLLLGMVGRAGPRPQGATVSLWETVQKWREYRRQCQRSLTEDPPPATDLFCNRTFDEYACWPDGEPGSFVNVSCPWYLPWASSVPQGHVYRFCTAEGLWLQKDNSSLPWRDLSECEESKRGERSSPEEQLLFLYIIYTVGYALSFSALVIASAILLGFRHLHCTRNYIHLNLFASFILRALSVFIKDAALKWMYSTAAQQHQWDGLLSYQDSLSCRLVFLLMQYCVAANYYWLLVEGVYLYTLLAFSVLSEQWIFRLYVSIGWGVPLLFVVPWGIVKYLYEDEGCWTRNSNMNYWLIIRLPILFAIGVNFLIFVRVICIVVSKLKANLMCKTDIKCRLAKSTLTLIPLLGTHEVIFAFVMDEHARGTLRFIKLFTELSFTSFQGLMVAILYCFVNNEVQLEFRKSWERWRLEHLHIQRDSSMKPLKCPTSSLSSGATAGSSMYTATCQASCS
S2 tox: Viability Counterscreen for Primary qHTS for Inhibitors of ATXN expression | 0.49% of 400,000 active | S2 cells (HEK-293 line with an ATXN2-luciferase reporter) viability, CellTiter-Fluor protease fluorescence, 24 h | Potency, µM (series often up to 56.7 µM), most hits filed as cytotoxic | AID 651635, 2014; further: nearly all actives have a fitted effect of over 40% in size
HepG2 tox-1: qHTS for Inhibitors of TGF-b: Cytotox Counterscreen. HepG2 CAGA-GFP viability, ATP luminescence, 18 h. Potency, µM (series often up to 46.1 µM), for the others: top-dose activity change, negative = cytotoxicity, usual class: cytotoxic. 0.76% of 410,000 active. AID 588856, 2011
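HepG2 CAGA-GFP cells (1000/well, DMEM with 1% FBS) received compound, then TGF-beta at 500 pg/mL final, and were incubated 18 hours at 37 degrees C. Viability was read by CellTiter-Glo luminescence. Media-only wells were set as complete cell-killing and DMSO as no toxicity.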
TGFb SMAD3 inh: qHTS for Inhibitors of TGF-b | HepG2 CAGA-GFP TGF-b/SMAD3 reporter, GFP fluorescence, 18 h; TGF-beta stimulated, 500 pg/mL final | Potency, µM (top dose mostly 46.1 µM), for the others: top-dose activity, negative = inhibition, hits mostly inhibitors | 1.2% of 410,000 active; further: on the % scale 0 is the no-effect control and ±100 the full control effect; nearly all actives have a fitted effect of over 65% in size
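HEPG2 CAGA-GFP reporter cells (1000/well, DMEM with 1% FBS) received compounds, then recombinant TGF-beta at 500 pg/mL final for 18 hours at 37 degrees C. Per-cell GFP summed per well was normalised to unstimulated and stimulated DMSO controls before curve fitting.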
GLP1R inv ag: qHTS of GLP-1 Receptor Inverse Agonists (Inhibition Mode); Potency, µM (top dose mostly 38.3 µM), for inactives: top-dose activity change, negative = inhibition, usual class: inhibitors; AID 624417, 2012; Glucagon-like peptide 1 receptor (Homo sapiens), P43220; HEK293 GLP-1R CRE-luciferase, luminescence, 24 h; GLP-1R form is constitutively active; 1.6% of 410,000 active; further: on the % scale 0 is the no-effect control and ±100 the full control effect; nearly all actives have a fitted effect of over 55% in size
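Using stably transfected HEK293 (constitutively active GLP-1R, cAMP-luciferase reporter), compounds were incubated 24 hr and luciferase measured by luminescence.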
ATXN2 expr inh: Primary qHTS for Inhibitors of ATXN expression. 0.72% of 360,000 active. HEK-293 ATXN2-luciferase reporter, luminescence, 24 h. Potency, µM (series often up to 57 µM), without a hit: at the highest dose activity change, negative = inhibition, most hits filed as inhibitors; further: on the % scale 0 is the no-effect control and ±100 the full control effect; nearly all actives have a fitted effect of over 55% in size
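qHTS (up to 57 uM final) was run with 24 h compound exposure of reporter cells at 37 °C. Each well was multiplexed: SteadyGlo luminescence measured ATXN2-luciferase expression after a fluorogenic Gly-Phe-AFC viability readout (25 uM final).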
TGFb confirm: qHTS for Inhibitors of TGF-b: Confirmation of Cherry Picks | shares compounds with TGFb SMAD3 inh | HepG2 CAGA-GFP TGF-b reporter, GFP fluorescence, 18 h; cells stimulated with TGF-beta, 500 pg/mL | Potency, µM (series often up to 46.1 µM), without a hit: top-dose activity, negative = inhibition, most hits filed as inhibitors | 63% of 1,600 active; further: on the % scale 0 is the no-effect control and ±100 the full control effect; nearly all actives have a fitted effect of over 65% in size
HepG2 tox-2: qHTS for Inhibitors of TGF-b: Cytotox Counterscreen for Cherry Picks. shares compounds with TGFb SMAD3 inh. HepG2 CAGA-GFP viability, ATP luminescence, 18 h; cells stimulated with TGF-beta, 500 pg/mL. Potency, µM (series often up to 46.1 µM), for inactives: top-dose activity, negative = cytotoxicity, hits mostly inhibitors. 27% of 1,600 active. AID 720535, 2013; further: on the % scale 0 is the no-effect control and ±100 the full control effect; nearly all actives have a fitted effect of over 70% in size
CCL64 TGFb inh: qHTS for Inhibitors of TGF-b: CCL64 Cells Orthogonal Assay for Cherry Picks; shares compounds with TGFb SMAD3 inh; CCL64 CAGA-GFP reporter, TGF-b stimulated, GFP fluorescence, 18 h; Potency, µM (doses to about 46.1 µM), for the others: at the highest dose activity, negative = inhibition, actives largely listed as inhibitors; 41% of 1,600 active; AID 720536, 2013; further: nearly all actives have a fitted effect of over 65% in size
COP TGFb inh: qHTS for Inhibitors of TGF-b: Hit Validation in HepG2 Cells using COP promoter; shares compounds with TGFb SMAD3 inh; HepG2 COP-GFP TGF-b reporter, GFP fluorescence, 18 h; cells stimulated by added recombinant TGF-beta; Potency, µM (titrated, usually from 46.1 µM), inactives show at the top dose activity, negative = inhibition, usual class: inhibitors; 3% of 1,600 active; AID 720537, 2013; further: nearly all actives have a fitted effect of over 70% in size
Starred values were filed as active, the others as inactive; ! = a repeat was not active; [ ] = remark or other dose. Hits are enriched below; roughly 3.7% of the tested compounds scored in any of these assays. The call rests on the fitted dose curve; in most records, active means well fitted curve in the direction sought with a large enough effect; inconclusive means small, poorly fitted or top-dose-only effect, or another doubt; inactive means no such curve, though single readings can be large; an effect the other way counts as inactive or inconclusive. Potency means the concentration at half of the fitted maximal effect.

Results for O=C(Nc1ccccc1)c1ccc(-c2ccccc2C(F)(F)F)o1 ?
GLP-1R agonist: 17%; S2 tox: inconclusive; HepG2 tox-1: -28%; TGFb SMAD3 inh: inconclusive; GLP1R inv ag: inconclusive; ATXN2 expr inh: 19%

Results for C[C@H](N)C(=O)N[C@@H](C)C(=O)NC1[C@H]2CN(c3nc4c(cc3F)c(=O)c(C(=O)O)cn4-c3ccc(F)cc3F)C[C@@H]12 (stereo partly drawn) ?
S2 tox: inactive; ATXN2 expr inh: -2%

What do the screens show for `COc1cc(/C=N/NC(=O)/C(=C/c2ccccc2)CCO)ccc1O`?
GLP-1R agonist: 2%; S2 tox: inconclusive; HepG2 tox-1: 16%; TGFb SMAD3 inh: -4%; GLP1R inv ag: 18%; ATXN2 expr inh: 3%

What do the screens show for `O=C(c1ccc(Cl)cc1)C(CN1CCCC1)c1ccccc1` (stereo not drawn)?
GLP-1R agonist: -1%; HepG2 tox-1: -115%; TGFb SMAD3 inh: 7.9µM*; GLP1R inv ag: inconclusive; TGFb confirm: 3.7µM*; HepG2 tox-2: 8.2µM*; CCL64 TGFb inh: 2.6µM*; COP TGFb inh: inconclusive

Results for COc1cccc(NC(=O)/C(C#N)=C/c2c(C)n(Cc3ccccc3)c3ccccc23)c1 ?
S2 tox: inconclusive; HepG2 tox-1: -2%; TGFb SMAD3 inh: 20%; GLP1R inv ag: inconclusive; ATXN2 expr inh: -5%

What do the screens show for `CN=c1sc2c(n1C)C(=O)c1ccccc1C2=O`?
GLP-1R agonist: -1%; HepG2 tox-1: 2.2µM*; TGFb SMAD3 inh: 1.4µM*; GLP1R inv ag: 17%; ATXN2 expr inh: inconclusive; TGFb confirm: 1.8µM*; HepG2 tox-2: 2.6µM*; CCL64 TGFb inh: 5.2µM*; COP TGFb inh: 4.6µM*

Results for O=C(NC(c1ccccc1)c1ccc2ccccc2n1)C1CCN(CCOc2ccc(Cl)cc2Cl)CC1 (stereo not drawn) ?
GLP-1R agonist: -10%; S2 tox: inactive; HepG2 tox-1: -93%; TGFb SMAD3 inh: 10µM*; GLP1R inv ag: inconclusive; ATXN2 expr inh: inconclusive; TGFb confirm: inconclusive; HepG2 tox-2: 18µM*; CCL64 TGFb inh: inconclusive; COP TGFb inh: inconclusive

What do the screens show for `Nc1[nH]nc2nc3ccccc3cc12`?
GLP-1R agonist: 5%; S2 tox: inconclusive; HepG2 tox-1: -27%; TGFb SMAD3 inh: -14%; GLP1R inv ag: 30%[7.66 µM]; ATXN2 expr inh: -7%

Results for CCCCC[C@H]1CN(CCc2ccccc2)C(=O)[C@@H]1CC(=O)NCc1ccc(OC)cc1 ?
GLP-1R agonist: 3%; S2 tox: inactive; HepG2 tox-1: 7.1µM*!; TGFb SMAD3 inh: 10µM*; GLP1R inv ag: inconclusive; ATXN2 expr inh: -28%; TGFb confirm: inconclusive; HepG2 tox-2: -27%; CCL64 TGFb inh: inconclusive; COP TGFb inh: 28%

How did O=C(CSc1cccc2cccnc12)N/N=C/c1ccc(O)cc1 do in these assays?
GLP-1R agonist: 19%; S2 tox: inactive; HepG2 tox-1: -46%; TGFb SMAD3 inh: -12%; GLP1R inv ag: 4%

Results for CC1=NOC2(C1)N(C)c1ccccc1C2(C)C (stereo not drawn) ?
GLP-1R agonist: -6%; S2 tox: inactive; HepG2 tox-1: -7%; TGFb SMAD3 inh: 11%; GLP1R inv ag: -23%; ATXN2 expr inh: -4%

What do the screens show for `COc1ccc(CNC(=S)N/N=C/c2ccc(O)c(OC)c2)cc1`?
GLP-1R agonist: 24%; S2 tox: inactive; HepG2 tox-1: -27%; TGFb SMAD3 inh: 11µM*; GLP1R inv ag: inconclusive; ATXN2 expr inh: 12%; TGFb confirm: -11%; HepG2 tox-2: -25%; CCL64 TGFb inh: -18%; COP TGFb inh: 1%

Results for COc1cc(OC)cc(C(=O)Nc2cccc(NC(=O)c3ccccc3)c2)c1 ?
GLP-1R agonist: 13%; S2 tox: inactive; HepG2 tox-1: -5%; TGFb SMAD3 inh: 23%; GLP1R inv ag: -23%; ATXN2 expr inh: -14%

How did CCOC(=O)N(C)c1c(CC)nc2c(OCc3ccc(C(F)(F)F)cc3)cccn12 do in these assays?
GLP-1R agonist: -7%; S2 tox: inactive; HepG2 tox-1: -12%; TGFb SMAD3 inh: inconclusive; GLP1R inv ag: inconclusive; ATXN2 expr inh: inconclusive; TGFb confirm: inconclusive; HepG2 tox-2: -19%; CCL64 TGFb inh: 4%; COP TGFb inh: 0%

How did Cc1noc(C)c1S(=O)(=O)Nc1ccc2c(c1)C(=O)N([C@@H](C)CO)C[C@H](C)[C@@H](CN(C)Cc1ccc(C(F)(F)F)cc1)OCCCC[C@H](C)O2 do in these assays?
GLP-1R agonist: 17%; HepG2 tox-1: -47%; TGFb SMAD3 inh: 10µM*; GLP1R inv ag: inconclusive; ATXN2 expr inh: inconclusive; TGFb confirm: inconclusive; HepG2 tox-2: inconclusive; CCL64 TGFb inh: 33µM*; COP TGFb inh: 68%

High-throughput results: PubChem, National Center for Advancing Translational Sciences (NCATS)
